# The panel holds about 83,000 compounds, 20% with a hit somewhere; the sample as a whole holds those more often.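 Percent growth is the endpoint: 0 to 100 indicates growth inhibition (40 means 60% inhibition), 0 means no net growth, and negative values indicate cell death.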 A number with no mark means an inactive call. How the source made its calls: active means growth percent below 10; inactive means the rest.
# Test system: HL-60(TB) leukemia
# Experiment: NCI-60 one-dose screen, 48 h (100 = growth as untreated, 0 = no growth, -100 = all killed)
# Conditions: 10 µM unless noted
row,SMILES,growth [%]
1,NC1=NN=C(N)C1=Cc1cc2ccccc2n2nnnc12,96.8
2,N#Cc1c(-c2ccc(Cl)cc2)nc(NN2C(=O)c3ccccc3C2=O)nc1N1CCOCC1,99.8
3,Cc1nn(-c2ccccc2)c2c1oc(=O)c1cc(Cl)ccc12,84.3

# From PubChem BioAssay (NCI)
